From article PMC7862700, “An all-to-all approach to the identification of sequence-specific readers for epigenetic DNA modifications on cytosine”

Columns and labels:
Test in all cases: DAPPL (digital affinity profiling via proximity ligation, sequencing); 10 mM Tris-HCl pH 7.5, 50 mM NaCl, 1 mM DTT, 4% glycerol, room temperature, 30 min; GST-TFs on glutathione beads, 16-mer random dsDNA library, 0.1% formaldehyde crosslink after washing; high values mean tight binding
Details in all cases: protein: recombinant; tags: N-terminal GST; dsDNA, one strand shown
FLI1 = molecular target: T1, FLI1 (Homo sapiens, UniProt Q01543 1-452)
T1 sequence: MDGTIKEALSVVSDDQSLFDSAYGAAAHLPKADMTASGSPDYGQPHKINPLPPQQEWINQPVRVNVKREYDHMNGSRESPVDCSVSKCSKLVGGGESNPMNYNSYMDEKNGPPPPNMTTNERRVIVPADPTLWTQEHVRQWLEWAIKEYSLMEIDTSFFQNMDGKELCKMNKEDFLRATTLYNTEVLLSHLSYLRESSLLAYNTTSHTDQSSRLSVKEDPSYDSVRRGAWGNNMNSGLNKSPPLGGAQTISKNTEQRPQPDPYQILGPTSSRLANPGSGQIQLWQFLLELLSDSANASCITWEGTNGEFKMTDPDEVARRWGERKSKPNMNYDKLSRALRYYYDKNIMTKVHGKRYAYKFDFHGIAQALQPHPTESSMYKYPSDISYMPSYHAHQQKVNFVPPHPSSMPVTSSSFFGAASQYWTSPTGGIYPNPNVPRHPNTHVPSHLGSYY
Summary of the method: (§1)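 Pools were built from human transcription factors expressed in yeast as GST fusions, captured on glutathione beads and DNA-barcoded, along with a tag-only sample. Incubation with 200 nmole of a 16-mer random double-stranded DNA library lasted 30 min at room temperature in Tris/NaCl/DTT/glycerol buffer, and was followed by washing, 0.1% formaldehyde crosslinking, proximity ligation, PCR amplification and Illumina NextSeq500 sequencing. Binding signal is the quotient of each hexamer's read frequency for a factor and its frequency for the tag-only sample.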

ELK1 = molecular target: T2, ELK1 (Homo sapiens, UniProt P19419 1-428)
T2 sequence: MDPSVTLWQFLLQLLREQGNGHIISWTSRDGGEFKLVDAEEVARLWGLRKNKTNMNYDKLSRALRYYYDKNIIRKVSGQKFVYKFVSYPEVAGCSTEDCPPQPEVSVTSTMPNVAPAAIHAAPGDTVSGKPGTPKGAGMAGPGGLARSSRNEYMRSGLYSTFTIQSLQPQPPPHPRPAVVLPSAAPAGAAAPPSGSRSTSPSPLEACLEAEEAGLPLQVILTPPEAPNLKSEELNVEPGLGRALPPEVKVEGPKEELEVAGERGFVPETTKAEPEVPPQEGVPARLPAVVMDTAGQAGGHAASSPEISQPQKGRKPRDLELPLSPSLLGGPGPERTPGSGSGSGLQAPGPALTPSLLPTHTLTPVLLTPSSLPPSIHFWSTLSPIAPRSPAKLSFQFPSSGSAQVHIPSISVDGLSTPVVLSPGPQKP
Summary of the method: as §1

GABPA = molecular target: T3, GABPA (Homo sapiens, UniProt Q06546 1-454)
T3 sequence: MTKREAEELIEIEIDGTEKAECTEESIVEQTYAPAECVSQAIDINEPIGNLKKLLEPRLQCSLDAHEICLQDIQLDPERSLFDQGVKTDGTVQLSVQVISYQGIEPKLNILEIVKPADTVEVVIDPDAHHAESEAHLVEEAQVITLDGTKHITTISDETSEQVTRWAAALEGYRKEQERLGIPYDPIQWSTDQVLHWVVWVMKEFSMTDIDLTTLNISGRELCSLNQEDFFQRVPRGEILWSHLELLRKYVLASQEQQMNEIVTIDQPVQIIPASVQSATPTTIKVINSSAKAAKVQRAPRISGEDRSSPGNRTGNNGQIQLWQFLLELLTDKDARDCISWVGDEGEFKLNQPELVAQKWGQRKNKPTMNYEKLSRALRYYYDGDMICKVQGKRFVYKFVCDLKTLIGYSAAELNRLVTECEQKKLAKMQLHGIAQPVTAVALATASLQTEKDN
Summary of the method: as §1

ERG = molecular target: T4, ERG (Homo sapiens, UniProt P11308 1-479)
T4 sequence: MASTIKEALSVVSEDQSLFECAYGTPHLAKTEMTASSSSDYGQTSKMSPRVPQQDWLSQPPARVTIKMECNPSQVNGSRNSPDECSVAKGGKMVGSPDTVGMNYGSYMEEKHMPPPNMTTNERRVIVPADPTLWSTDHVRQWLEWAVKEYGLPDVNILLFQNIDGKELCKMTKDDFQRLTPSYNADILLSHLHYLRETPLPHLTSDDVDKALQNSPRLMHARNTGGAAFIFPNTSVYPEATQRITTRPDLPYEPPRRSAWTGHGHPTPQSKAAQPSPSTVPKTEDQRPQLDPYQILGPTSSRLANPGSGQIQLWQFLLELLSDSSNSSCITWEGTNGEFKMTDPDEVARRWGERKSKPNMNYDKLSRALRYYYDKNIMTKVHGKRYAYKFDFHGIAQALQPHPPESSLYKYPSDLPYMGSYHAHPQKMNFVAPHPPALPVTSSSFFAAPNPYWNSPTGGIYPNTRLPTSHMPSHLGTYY
Summary of the method: as §1

ELF1 = ELF1 (Homo sapiens, UniProt P32519 1-619)
ELF1, sequence (P32519 whole entry): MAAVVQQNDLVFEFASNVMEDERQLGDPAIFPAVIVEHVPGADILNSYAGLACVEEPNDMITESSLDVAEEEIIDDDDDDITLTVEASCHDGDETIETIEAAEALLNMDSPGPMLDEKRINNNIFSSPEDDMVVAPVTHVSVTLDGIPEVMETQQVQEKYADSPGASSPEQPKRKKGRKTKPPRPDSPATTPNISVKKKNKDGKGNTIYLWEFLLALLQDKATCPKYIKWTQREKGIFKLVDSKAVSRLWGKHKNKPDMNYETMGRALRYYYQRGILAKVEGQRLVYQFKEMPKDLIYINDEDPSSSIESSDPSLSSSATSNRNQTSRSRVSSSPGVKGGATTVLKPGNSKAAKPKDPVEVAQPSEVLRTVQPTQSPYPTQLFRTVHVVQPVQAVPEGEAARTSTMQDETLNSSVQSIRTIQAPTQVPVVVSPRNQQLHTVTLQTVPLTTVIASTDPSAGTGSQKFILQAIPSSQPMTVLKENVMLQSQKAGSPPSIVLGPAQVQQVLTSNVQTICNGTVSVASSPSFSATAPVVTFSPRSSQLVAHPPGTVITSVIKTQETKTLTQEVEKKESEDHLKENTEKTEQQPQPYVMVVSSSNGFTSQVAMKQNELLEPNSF
Summary of the method: as §1

EHF = molecular target: T5, EHF (Homo sapiens, UniProt Q9NZC4 1-300)
T5 sequence: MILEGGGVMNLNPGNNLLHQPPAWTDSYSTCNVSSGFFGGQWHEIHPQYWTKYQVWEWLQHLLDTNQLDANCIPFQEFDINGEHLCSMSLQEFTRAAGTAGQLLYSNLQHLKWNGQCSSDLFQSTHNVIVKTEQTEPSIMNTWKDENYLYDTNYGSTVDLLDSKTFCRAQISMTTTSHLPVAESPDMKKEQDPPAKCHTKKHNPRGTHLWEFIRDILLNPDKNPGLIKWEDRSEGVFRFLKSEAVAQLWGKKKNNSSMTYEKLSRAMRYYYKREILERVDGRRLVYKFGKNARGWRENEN
Summary of the method: as §1

SPI1 = SPI1 (Homo sapiens, UniProt P17947 1-270)
Summary of the method: as §1

SPIB = SPIB (Homo sapiens, UniProt Q01892 1-262)
SPIB, sequence (Q01892 whole entry): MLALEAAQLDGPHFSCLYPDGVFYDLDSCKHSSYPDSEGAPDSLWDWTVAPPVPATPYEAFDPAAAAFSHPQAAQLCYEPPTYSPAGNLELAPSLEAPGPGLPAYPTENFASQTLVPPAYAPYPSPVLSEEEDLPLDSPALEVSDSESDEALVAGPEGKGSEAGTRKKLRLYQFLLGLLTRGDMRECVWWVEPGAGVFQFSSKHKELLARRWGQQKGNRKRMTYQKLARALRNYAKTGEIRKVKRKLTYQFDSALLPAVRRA
Summary of the method: as §1

ELK3 = molecular target: T6, ELK3 (Homo sapiens, UniProt P41970 1-407)
T6 sequence: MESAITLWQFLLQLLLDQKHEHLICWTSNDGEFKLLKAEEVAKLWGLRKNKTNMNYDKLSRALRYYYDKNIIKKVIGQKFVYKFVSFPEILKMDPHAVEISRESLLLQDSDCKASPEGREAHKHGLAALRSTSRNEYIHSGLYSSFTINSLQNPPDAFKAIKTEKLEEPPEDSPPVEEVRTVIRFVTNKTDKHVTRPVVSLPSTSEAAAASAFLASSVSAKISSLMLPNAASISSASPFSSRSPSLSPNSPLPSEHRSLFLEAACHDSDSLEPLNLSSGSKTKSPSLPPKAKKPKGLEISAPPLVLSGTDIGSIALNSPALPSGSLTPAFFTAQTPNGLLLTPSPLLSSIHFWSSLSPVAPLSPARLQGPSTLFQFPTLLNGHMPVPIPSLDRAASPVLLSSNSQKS
Summary of the method: as §1

Row | Sequence | binding signal (FLI1) | binding signal (ELK1) | binding signal (GABPA) | binding signal (ERG) | binding signal (ELF1) | binding signal (EHF) | binding signal (SPI1) | binding signal (SPIB) | binding signal (ELK3)
1 | TCCAAC | 1.22 fold enrichment (6-mer frequency, TF over GST control) | 1.24 fold enrichment (6-mer frequency, TF over GST control) | 1.22 fold enrichment (6-mer frequency, TF over GST control) | 1.16 fold enrichment (6-mer frequency, TF over GST control) | 1.25 fold enrichment (6-mer frequency, TF over GST control) | 1.23 fold enrichment (6-mer frequency, TF over GST control) | 1.18 fold enrichment (6-mer frequency, TF over GST control) | 1.16 fold enrichment (6-mer frequency, TF over GST control) | 1.21 fold enrichment (6-mer frequency, TF over GST control)
2 | CAAATA | 1.04 fold enrichment (6-mer frequency, TF over GST control) | 1.13 fold enrichment (6-mer frequency, TF over GST control) | 1.18 fold enrichment (6-mer frequency, TF over GST control) | 1.19 fold enrichment (6-mer frequency, TF over GST control) | 1.17 fold enrichment (6-mer frequency, TF over GST control) | 1.14 fold enrichment (6-mer frequency, TF over GST control) | 1.14 fold enrichment (6-mer frequency, TF over GST control) | 1.19 fold enrichment (6-mer frequency, TF over GST control) | 1.11 fold enrichment (6-mer frequency, TF over GST control)
3 | TAAATT | 1.26 fold enrichment (6-mer frequency, TF over GST control) | 1.22 fold enrichment (6-mer frequency, TF over GST control) | 1.2 fold enrichment (6-mer frequency, TF over GST control) | 1.22 fold enrichment (6-mer frequency, TF over GST control) | 1.27 fold enrichment (6-mer frequency, TF over GST control) | 1.32 fold enrichment (6-mer frequency, TF over GST control) | 1.22 fold enrichment (6-mer frequency, TF over GST control) | 1.3 fold enrichment (6-mer frequency, TF over GST control) | 1.31 fold enrichment (6-mer frequency, TF over GST control)
4 | ATTCGT | 1.24 fold enrichment (6-mer frequency, TF over GST control) | 1.24 fold enrichment (6-mer frequency, TF over GST control) | 1.05 fold enrichment (6-mer frequency, TF over GST control) | 1.15 fold enrichment (6-mer frequency, TF over GST control) | 1.17 fold enrichment (6-mer frequency, TF over GST control) | 1.08 fold enrichment (6-mer frequency, TF over GST control) | 1.11 fold enrichment (6-mer frequency, TF over GST control) | 1.27 fold enrichment (6-mer frequency, TF over GST control) | 1.08 fold enrichment (6-mer frequency, TF over GST control)
5 | TCCGAA | 1.35 fold enrichment (6-mer frequency, TF over GST control) | 1.28 fold enrichment (6-mer frequency, TF over GST control) | 1.37 fold enrichment (6-mer frequency, TF over GST control) | 1.3 fold enrichment (6-mer frequency, TF over GST control) | 1.23 fold enrichment (6-mer frequency, TF over GST control) | 1.41 fold enrichment (6-mer frequency, TF over GST control) | 1.25 fold enrichment (6-mer frequency, TF over GST control) | 1.44 fold enrichment (6-mer frequency, TF over GST control) | 1.18 fold enrichment (6-mer frequency, TF over GST control)
6 | TTATGA | 1.15 fold enrichment (6-mer frequency, TF over GST control) | 1.15 fold enrichment (6-mer frequency, TF over GST control) | 1.22 fold enrichment (6-mer frequency, TF over GST control) | 1.08 fold enrichment (6-mer frequency, TF over GST control) | 1.19 fold enrichment (6-mer frequency, TF over GST control) | 1.16 fold enrichment (6-mer frequency, TF over GST control) | 1.15 fold enrichment (6-mer frequency, TF over GST control) | 1.14 fold enrichment (6-mer frequency, TF over GST control) | 1.22 fold enrichment (6-mer frequency, TF over GST control)
7 | GAAATC | 1.38 fold enrichment (6-mer frequency, TF over GST control) | 1.47 fold enrichment (6-mer frequency, TF over GST control) | 1.34 fold enrichment (6-mer frequency, TF over GST control) | 1.65 fold enrichment (6-mer frequency, TF over GST control) | 1.36 fold enrichment (6-mer frequency, TF over GST control) | 1.53 fold enrichment (6-mer frequency, TF over GST control) | 1.4 fold enrichment (6-mer frequency, TF over GST control) | 1.55 fold enrichment (6-mer frequency, TF over GST control) | 1.42 fold enrichment (6-mer frequency, TF over GST control)
